The full list was thinned out, with hits kept by preference.
Tb PYK inh = T. brucei pyruvate kinase inhibition; Q57TT1; TbPYK enzyme, Kinase-Glo Plus ATP luminescence, 45 min; AID 624173; 410,000 tested, 0.12% active; Potency, µM (highest dose often 76.8 µM), inactives show top-dose activity, negative = inhibition, usual class: inhibitors; note: potency is the fitted concentration of half-maximal effect; % is set by controls: 0 for no effect and ±100 for the full control effect; nearly all actives have a fitted effect of over 50% in size
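T. brucei PYK with substrate was exposed to pin-transferred compounds across a concentration series, then started with 130 uM ADP (final). After 45 min at room temperature, Kinase-Glo Plus luminescence was read, normalized and curve-fitted.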
Shiga inhibitor = inhibitors of Shiga toxin in Vero cells. Vero cells, Shiga toxin protein synthesis inhibition reporter. inhibition, % at 38.7 µM. 290,000 tested, 9.2% active; in the data active = inhibition mostly above about 28%, no sharp cut-off; inactive = mostly below about 43%; note: 0% is about no effect
Giardia FBPA inh = Giardia lamblia aldolase inhibition. 290,000 tested, 0.71% active. purified Giardia FBPA. Potency, µM (highest dose often 59.6 µM), without a hit: top-dose activity, negative = inhibition, usual class: inhibitors; note: potency is the fitted concentration of half-maximal effect; % is set by controls: 0 for no effect and ±100 for the full control effect; nearly all actives have a fitted effect of over 55% in size
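40 nM FBPA preincubated 10 min at RT with compound (up to 57.5 uM final), then substrate plus GAPDH/TPI/NAD/arsenate coupling and diaphorase/resazurin added. Fluorescence read after 20 min at RT, 525/598 nm.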
Cycloheximide cs = affects cycloheximide protein synthesis inhibition readout, counter-screen | max response, % | 300,000 tested, 12% active | cell reporter, cycloheximide protein synthesis inhibition counterscreen | AID 2314; in the data active = max response mostly above about 13%, no sharp cut-off; inactive = mostly below about 14%; note: read at 38.3 µM for the half of the compounds with a filed dose; 0% is about no effect
LmPK inhibitor = LmPK (Leishmania mexicana) enzyme inhibition | Q27686 | purified LmPK, Kinase-Glo ATP luminescence, 1 h | Potency, µM (highest dose often 57.5 µM), without a hit: top-dose activity change, negative = inhibition, actives largely listed as inhibitors | 290,000 tested, 0.37% active | AID 1721; note: potency is the fitted concentration of half-maximal effect; % is set by controls: 0 for no effect and ±100 for the full control effect
Target sequence (Q27686 whole entry, looked up): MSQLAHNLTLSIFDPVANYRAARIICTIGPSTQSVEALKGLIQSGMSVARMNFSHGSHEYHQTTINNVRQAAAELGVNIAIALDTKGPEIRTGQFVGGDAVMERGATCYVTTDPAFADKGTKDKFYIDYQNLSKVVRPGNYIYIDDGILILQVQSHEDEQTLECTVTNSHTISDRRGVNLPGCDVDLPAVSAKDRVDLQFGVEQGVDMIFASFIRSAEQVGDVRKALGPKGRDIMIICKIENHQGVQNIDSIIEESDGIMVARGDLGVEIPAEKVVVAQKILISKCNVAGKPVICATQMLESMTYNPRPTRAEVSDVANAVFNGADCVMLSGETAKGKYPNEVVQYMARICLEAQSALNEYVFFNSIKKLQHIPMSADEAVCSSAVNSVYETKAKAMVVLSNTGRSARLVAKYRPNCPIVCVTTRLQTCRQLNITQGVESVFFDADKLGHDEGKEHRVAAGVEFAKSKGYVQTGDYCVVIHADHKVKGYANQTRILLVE
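qHTS format; LmPK 0.1 nM; substrates PEP 0.5 mM and ADP 0.1 mM. One-hour room-temperature incubation, then coupled luciferase luminescence; 0.5 nM enzyme wells mark activation.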
Sm TGR inh = blocks Schistosoma mansoni thioredoxin glutathione reductase. 360,000 tested, 3% active. Potency, µM (doses to about 114 µM), inactives show top-dose activity change, negative = inhibition, most hits filed as inhibitors. Q962Y6. purified TGR, DTNB reduction, TNB absorbance 405 nm. AID 485364; note: potency is the fitted concentration of half-maximal effect; % is set by controls: 0 for no effect and ±100 for the full control effect; nearly all actives have a fitted effect of over 60% in size
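TGR 20 nM + NADPH 100 uM (dispensed conc.), cpd preinc 15 min RT; start with NADPH (500 uM addition) then DTNB (15 mM addition). Kinetic TNB absorbance, 405 nm filter. Four-parameter Hill fit across titration.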
Starred values were filed as active, the others as inactive; i = inactive; ? = inconclusive; . = no result given; [ ] = dose if it differs, or a comment. Unless noted, calls come from the whole dose curve; as a rule, active = well fitted curve in the direction sought with a large enough effect; inconclusive = small, poorly fitted or top-dose-only effect, or another doubt; inactive = no such curve, though single readings can be large; an effect the other way counts as inactive or inconclusive.

SMILES	Tb PYK inh	Shiga inhibitor	Giardia FBPA inh	Cycloheximide cs	LmPK inhibitor	Sm TGR inh
COC(=O)c1ccc2c(c1)N(CC(=O)Nc1cccc(C(F)(F)F)c1)C(=O)c1ccccc1S2	1.8%	.	.	.	.	-0.5%
COc1ccc(C(=O)C2CCCN(C(=O)c3ccnn3C)C2)cc1OC (centres undefined)	-5.2%	-8.0	-3.6%	12.6	12.0%	1.3%
CC(=O)c1ccc(Oc2ccc(C(C)=O)cc2)cc1	-5.7%	83.0	0.3%	17.3*	6.1%	6.2%
CCOC(=O)C1(Cc2cccc(Cl)c2)CCCN(C(=O)C(C)(C)C)C1 (centres undefined)	-0.7%	44.9	1.2%	27.5*	-0.6%	15.8%
O=C(Nc1cc2c(cc1Br)OCCO2)c1cccs1	0.6%	180.6*	-4.5%	42.5*	-13.1%	-14.0%
Cc1cccc(C(=O)NNC(=O)c2ccc3ccccc3c2)c1	5.7%	.	.	.	.	.
COc1ccc(O)c(C(=O)C2c3ccccc3C(=O)N2c2ccc(C)cc2)c1 (centres undefined)	?	80.5*	?	44.0*	-21.3%	0.0%
Cc1ccc2c(CC(=O)NC3=NCCS3)coc2c1	2.1%	57.6*	-0.5%	28.7*	2.9%	-13.7%
Cc1noc(C)c1-c1ccc2ncnc(NCc3cc(F)cc(F)c3)c2c1	.	4.3	?	-2.1	.	.
C/C(=N\NC(=O)Cc1cccc2ccccc12)c1ccncc1	2.2%	-8.4	0.1%	-2.1	-3.0%	-6.0%
CCOC(=O)CSC(=S)NC(=O)c1ccc(OC)cc1	0.3%	12.2	?	1.9	-3.3%	8.91µM*
N#CCCN(C(=O)COc1ccc(Cl)cc1Cl)c1ccccc1	1.2%	29.4	3.2%	18.8*	1.0%	-10.4%
Cc1ccc2c(CC(=O)Nc3ccc(S(=O)(=O)Nc4nc(C)cc(C)n4)cc3)coc2c1	-7.2%	.	.	.	.	-2.2%
Cc1nc(C)c(NC(=O)N2CCc3ccccc32)cc1NC(=O)N1CCc2ccccc21	1.5%	2.9	-11.4%	-3.4	2.3%	14.4%
COC(=O)c1ccc(/C=N/Nc2nc3ccccc3[nH]2)cc1	-8.2%	151.2*	-1.6%	46.6*	-6.4%	5.0%
COc1ccc(CNC(=O)CNS(=O)(=O)c2ccc(Cl)cc2)cc1	1.2%	1.8	2.0%	-1.6	-0.4%	-16.5%
CCCCOC(=O)c1ccc(NC(=O)c2cc(Cl)ccc2OC)cc1	-4.0%	-3.0	-1.7%	9.8	-2.5%	6.8%
Cc1ccc(-c2nnc(N(C)C(=O)c3ccccn3)s2)cn1	2.3%	12.2	-14.5%	12.6*	-7.5%	3.4%
Cc1nnc(SCc2ccc(Cl)c(Cl)c2)s1	-10.3%	21.8	2.2%	13.9*	8.5%	-5.7%
O=C1NCC2=C1C(c1ccc(Br)cc1)Nc1ccccc1N2 (centres undefined)	-12.6%	77.4*	-11.0%	21.9*	-4.7%	-6.5%
CCN(CC)S(=O)(=O)c1cccc(C(=O)N[C@H](C(=O)Nc2nc3ccccc3s2)C(C)C)c1	-2.5%	19.4	-1.7%	16.7*	-0.7%	-0.2%
O=C(Cn1c(=O)n(Cc2ccco2)c(=O)c2c3c(sc21)CCCCC3)c1ccccc1	-1.8%	57.0*	-1.4%	12.3	0.1%	35.5µM*
O=C(Oc1ccc2c(c1)OCC2=O)c1ccc(Cl)cc1	4.9%	50.0*	2.6%	22.0	0.8%	0.3%
Cc1ccc2oc(C(=O)NCCCN3CCOCC3)c(C)c2c1	2.7%	71.2*	-6.9%	43.6*	-7.1%	8.8%
O=c1oc(Nc2ccc(F)cc2)nc2ccccc12	-19.1%	81.2*	0.6%	16.8*	-0.7%	14.0%
SMILES	Tb PYK inh	Shiga inhibitor	Giardia FBPA inh	Cycloheximide cs	LmPK inhibitor	Sm TGR inh
CCCCOc1ccc(CN2CCC(O)CC2)cc1	6.3%	90.8*	?	36.5*	-0.1%	-26.1%
Nc1c(C(=O)Nc2ccc(OC(F)(F)F)cc2)nnn1Cc1ccccc1	-0.2%	.	.	.	.	-4.6%
COc1ccc(N2C(=O)N3[C@H](c4ccc(Br)cc4)[C@@H]4C(=O)N(C(C)(C)C)C(=O)[C@@H]4[C@]3(Cc3ccccc3)C2=O)cc1	3.0%	4.4	-2.1%	-0.9	2.9%	0.0%
COc1ccc(C(=O)NC(=S)Nc2ccc(S(=O)(=O)Nc3cc(OC)ncn3)cc2)cc1	-1.0%	-4.0	-19.4%	-4.9	-1.8%	20µM*
CCCC(=O)Nc1ccc(NC(=O)c2ccccc2Cl)nc1	1.4%	56.8	-6.9%	40.4*	-1.6%	5.8%
COc1ccc(NC(=O)c2cn3c4c(ccc(Cl)c4c2=O)OC(C)C3)cc1OC (centres undefined)	0.3%	.	.	.	.	-7.9%
COc1ccc(N2CCN(C(=O)COC(=O)CSc3ccccc3)CC2)cc1	6.8%	.	.	.	.	-0.8%
CCCn1c(SCC(=O)NC(=O)NCc2ccco2)n[nH]c1=O	.	-18.8	-14.7%	8.3	-12.8%	39.8µM*
Cn1cnc([N+](=O)[O-])c1S(=O)(=O)c1cccc(Cl)c1	-6.4%	19.9	-2.1%	-2.6	-1.5%	0.282µM*
O=C(CCc1nc(-c2ccccc2)no1)NCc1ccccc1CN1CCOCC1	1.3%	.	.	.	.	-12.2%
Nc1nc(-c2ccccc2Cl)cs1	-20.5%	.	.	.	.	.
Cc1cc(NC(=O)c2cccnc2)ccc1NC(=O)c1cc2ccccc2o1	-14.2%	-3.9	-2.0%	2.3	1.0%	-10.2%
Cc1noc(NS(=O)(=O)c2ccc(N/C=C/C(=O)c3ccc(F)cc3)cc2)c1C	-1.0%	68.8*	18.4%	32.7*	2.1%	-19.7%
CCOC(=O)c1cc(-c2ccc(C)cc2)n(CCC(=O)Nc2nc3c(C)cccc3s2)c1C	-7.3%	.	.	.	.	12.3%
CCOC(=O)Cn1c(=O)n(CC2CCCO2)c2nc(-c3ccc(CC)cc3)nc(C(N)=O)c21 (centres undefined)	2.0%	.	.	.	.	-5.0%
O=C(C1CCC(Cn2c(=O)c3sccc3n(Cc3cccc(F)c3)c2=O)CC1)N1CCCCC1 (centres undefined)	3.8%	.	.	.	.	-5.9%
Cc1cc(C(=O)Nc2ccc3ccccc3c2)oc1C	3.9%	127.2*	-7.9%	29.7*	-12.9%	1.6%
O=C(NCc1ccco1)C(c1ccncc1)N(C(=O)Cn1nnc2ccccc21)c1ccccc1F (centres undefined)	1.7%	-11.9	.	-2.5	-9.4%	-35.5%
O=C(Nc1ccc(F)c(F)c1)C1CCCN1S(=O)(=O)c1cccc2nsnc12 (centres undefined)	-4.5%	.	.	.	.	15.2%
CCOC(=O)c1cnc(SCc2ccccc2)nc1N	6.8%	108.9*	3.0%	46.7*	-6.7%	-0.5%
Cc1ccc(CN2CCC(CNC(=O)Nc3c(C)cccc3C)C2)cc1 (centres undefined)	-2.3%	.	.	.	.	-3.3%
O=C(Nc1ccc(Cl)c(S(=O)(=O)N2CCCCC2)c1)c1ccco1	-1.3%	.	.	.	.	-7.2%
CCCCC(=O)N1CCCC(c2nc(-c3cccc(OC)c3)no2)C1 (centres undefined)	-0.4%	82.5*	3.3%	41.2*	-16.6%	4.3%

Screens from PubChem BioAssay.
